Where “and” joins values, the source holds several entries; their conditions need not be identical. Equal entries are not always repeated. A number with no mark means an inactive call. Records with an inconclusive call do not appear. Calls of active or inactive are those of the source. Unless noted, calls come from the whole dose curve; as a rule, active = well fitted curve in the direction sought with a large enough effect; inconclusive = small, poorly fitted or top-dose-only effect, or another doubt; inactive = no such curve, though single readings can be large; an effect the other way counts as inactive or inconclusive.

Experiment [1] is described as follows: Cell Viability - HepG2 (AID 433; calls by dose curve;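 note: potency is the fitted concentration of half-maximal effect; cells exposed to compound for 40 hours; potency for ATP loss meaning cytotoxicity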). The conditions noted are these: qHTS. In a few lines:
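Read-out is luciferase-based quantitation of cellular ATP as a measure of viable HepG2 cells after 40 h treatment at 37 °C. Signal decrease is scaled between DMSO-only and 100 uM tamoxifen controls, with AC50 fitted by the Hill equation.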
Background: In qHTS, concentration-response curves come from the screen itself.

Experiment [2] in a line: Cell Viability - HUV-EC-C (AID 542).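 Note: cells exposed to compound for 40 hours; % is set by controls: 0 for no effect and ±100 for the full control effect; nearly all actives have a fitted effect of over 35% in size.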 The conditions noted are these: HUV-EC-C endothelial cell viability, qHTS; series mostly up to 92.2 µM. Summed up:
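qHTS cytotoxicity: HUV-EC-C, 1000 cells/well, 5 hr settle, compound 40 hr 37 °C, CellTiter-Glo, luminescence. AC50 via Hill equation.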

A short description of experiment [3]: Cell Viability - Mesenchymal (AID 546).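 Note: cells exposed to compound for 40 hours before reading; 0% = DMSO only and -100% = 100 µM tamoxifen.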 Particulars: mesenchymal cells viability, qHTS; series mostly up to 91.7 µM. In a few lines: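 Normal human renal glomerulus-derived kidney mesenchymal cells, 1000 per well in complete medium, were treated with compounds for 40 hr at 37 °C. Viability was read as intracellular ATP by CellTiter-Glo luminescence; AC50 values came from Hill-equation fits of qHTS concentration-response data.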

Experiment [4] is described as follows: Cellular Toxicity (caspase-3) MRC-5 (AID 659). Particulars: MRC-5 cells, luminescence, normalized: DMSO 0%, 10 µM staurosporine 100%; series mostly up to 91.7 µM. Summed up: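 Luminescence from caspase-cleaved aminoluciferin substrate (Caspase-Glo 3/7, 1 hr RT) reports caspase 3/7 activity in MRC-5 lung fibroblasts after 16 hr compound exposure. Normalized to DMSO basal and 10 uM staurosporine as 100%; AC50 from Hill fits.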

A short description of experiment [5]: Cell Viability - LYMP2-004 (AID 966).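 Note: plate controls were DMSO only for no effect and tetraoctylammonium bromide control for full effect; nearly all actives have a fitted effect of over 65% in size.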 The conditions noted are these: LYMP2-004 lymphoblastoid cell viability, qHTS; series mostly up to 92.2 µM. Summed up: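 Cells seeded 2500/well, rested 5 hr at 37 C, dosed across a concentration series, incubated 24 hr at 37 C, then CellTiter-Glo added for 30 min at room temperature and luminescence read. Hill fitting gave AC50.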

Experiment [6] can be described thus: Cell Viability - LYMP2-017 (AID 972).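 Note: cells exposed to compound for 24 hours at 37 °C; % is set by controls: 0 for no effect and ±100 for the full control effect; nearly all actives have a fitted effect of over 55% in size.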 Particulars: LYMP2-017 lymphoblastoid cell viability; series mostly up to 92.2 µM. Summed up: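 2500 cells/well, 5 h 37 C; cpd 24 h 37 C in complete medium; CellTiter-Glo, 30 min RT; luminescence (ATP). AC50 via Hill fit, qHTS.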
Experiment [7] can be described thus: Cell Viability - LYMP2-007 (AID 979).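 Note: cells exposed to compound for 24 h before reading; nearly all actives have a fitted effect of over 60% in size.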 Note: potency is the fitted concentration of half-maximal effect. The conditions noted are these: LYMP2-007 lymphoblastoid cell viability; series mostly up to 92.2 µM. In a few lines:
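Luminescent ATP signal (CellTiter-Glo) serves as the viability read-out after 24 hr compound treatment of lymphoblastoid cells in complete medium at 37 C. Concentration-response data were fitted to the Hill equation to give AC50 values.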

Experiment [8] can be described thus: Cell Viability - LYMP2-014 (AID 983).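 Note: plate controls were DMSO only for no effect and 92 µM tetraoctylammonium bromide for full effect; nearly all actives have a fitted effect of over 50% in size.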 The conditions noted are these: LYMP2-014 lymphoblastoid cells, viability qHTS; series mostly up to 92.2 µM. In a few lines: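 Luminescent ATP signal (CellTiter-Glo, 30 min at room temperature) serves as the viability read-out after 24 hr compound exposure at 37 C. Cells were seeded at 2500 per well and settled 5 hr beforehand.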

In experiment [9] the target is Retinoic acid receptor RXR-alpha (Homo sapiens) (UniProt P19793). The experiment in a line: qHTS assay for small molecule agonists of retinoid X receptor alpha signaling (AID 588544; calls by dose curve;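 note: 0% = DMSO basal wells and 100% = reference agonist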). The conditions noted are these: HEK293T RXRa-UAS-bla, beta-lactamase reporter, 18 h; series mostly up to 76.7 µM.
Sequence of Retinoic acid receptor RXR-alpha (Homo sapiens) (P19793 whole entry, looked up): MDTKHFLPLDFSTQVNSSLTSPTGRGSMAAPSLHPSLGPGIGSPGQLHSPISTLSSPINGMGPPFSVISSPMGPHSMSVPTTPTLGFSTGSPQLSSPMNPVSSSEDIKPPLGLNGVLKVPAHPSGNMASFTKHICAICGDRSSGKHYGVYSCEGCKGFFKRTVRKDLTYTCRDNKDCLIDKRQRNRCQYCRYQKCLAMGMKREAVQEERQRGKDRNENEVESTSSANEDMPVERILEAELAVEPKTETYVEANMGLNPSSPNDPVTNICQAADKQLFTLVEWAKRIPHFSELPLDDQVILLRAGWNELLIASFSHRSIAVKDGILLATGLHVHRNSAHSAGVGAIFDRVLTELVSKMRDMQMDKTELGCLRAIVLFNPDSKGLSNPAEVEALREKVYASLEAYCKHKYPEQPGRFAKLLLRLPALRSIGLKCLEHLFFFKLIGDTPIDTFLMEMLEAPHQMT
A short description of experiment [10]: qHTS assay for small molecule disruptors of the mitochondrial membrane potential - 5 hr assay (AID 651755; calls by dose curve; note: % is set by controls: 0 for no effect and ±100 for the full control effect; nearly all actives have a fitted effect of over 40% in size). The conditions noted are these: JC-1-type ratio dye; series mostly up to 92.2 µM. Summed up: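 HepG2 cells, attached overnight at 37C, were exposed to compound or DMSO for 5 hr at 37C, 5% CO2. Mito-MPS dye was then added for 30 min, and fluorescence read at 490/535 nm (monomers) and 540/590 nm (aggregates).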

The nature of experiment [11]: qHTS assay for environmental chemicals that activate the Aryl hydrocarbon Receptor (AhR) signaling pathway (AID 651777). Note: % of control where 0% means no effect; nearly all actives have a fitted effect of over 15% in size. Particulars: 1A2-DRE human hepatoma cells, luciferase, 24 h; activation: active compounds read high. In a few lines: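 AhR activation is scored as a rise in luciferase from a stable DRE–CYP1A2 promoter construct in human hepatoma cells. Treatment lasts 24 hr at 37 C; detection uses One-Glo after 30 min at room temperature.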

Experiment [12] in a line: qHTS assay for small molecule agonists of the antioxidant response element (ARE) signaling pathway measured by Nrf2-dependant transcriptional activity (AID 720636; active = well fitted curve in the direction sought with a large enough effect in the repeat runs; an effect the other way counts as inactive or inconclusive;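 note: HepG2 cells with an ARE-driven luciferase reporter; % of control where 0% means no effect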). Particulars: ARE-luc HepG2, Nrf2 luciferase reporter, 16 h; series mostly up to 92.4 µM. Summed up:
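First, ARE-luc HepG2 cells attached for 6 hr at 37 C in 1% dialyzed FBS medium. Next, compound or DMSO was added and incubated 16 hr. Finally, ONE-Glo reagent was added and luminescence measured after 30 min.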

Experiment [13] can be described thus: Cellular Toxicity (caspase-3) SK-N-SH (AID 661). Note: potency is the fitted concentration of half-maximal effect. Particulars: SK-N-SH caspase-3 activation, qHTS; series mostly up to 91.7 µM. Summed up: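 Human neuroblastoma SK-N-SH, 1500 cells/well, 5 hr pre-incubation, then compound 16 hr, 37 °C. Caspase-Glo 3/7 reagent, 1 hr RT, luminescence. Norm. to DMSO/10 uM staurosporine; Hill-fit AC50.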
The nature of experiment [14]: Cellular Toxicity (caspase-3) NIH 3T3 (AID 666).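 Note: caspase signal read after 16 h compound exposure; 0% = DMSO basal and 100% = 100 µM tamoxifen stimulation.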 The conditions noted are these: NIH 3T3 caspase-3 activation, apoptosis/toxicity; series mostly up to 92.2 µM. In a few lines:
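Luminescence from aminoluciferin released by caspase-3/7 cleavage of a peptide substrate served as read-out. Mouse fibroblast NIH 3T3 cells were exposed to compounds over a concentration range for 16 hours, and AC50 values came from standard Hill modelling.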

The nature of experiment [15]: Cell Viability - LYMP2-021 (AID 974).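 Note: compound exposure lasts 24 hours at 37 °C; nearly all actives have a fitted effect of over 55% in size.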 Note: potency is the fitted concentration of half-maximal effect. The conditions noted are these: LYMP2-021 lymphoblastoid cells viability; series mostly up to 92.2 µM. Summed up: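 Plate 2500 lymphoblastoid cells per well and incubate 5 hr at 37 C. Add compounds over a concentration range and incubate 24 hr at 37 C. Add CellTiter-Glo, wait 30 min at room temperature, read luminescence.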
Experiment [16] is described as follows: Cell Viability - LYMP2-006 (AID 978).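 Note: cells exposed to compound for 24 hours; nearly all actives have a fitted effect of over 60% in size.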 Note: potency is the fitted concentration of half-maximal effect. The conditions noted are these: LYMP2-006 lymphoblastoid cell viability, qHTS; series mostly up to 92.2 µM. Summed up: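 Cells are seeded at 2500 per well and rested 5 hr at 37 C. Compounds are added across a concentration series for 24 hr at 37 C, after which ATP is quantified by luciferase luminescence.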
For experiment [17], the target named is Voltage-gated inwardly rectifying potassium channel KCNH2 (Homo sapiens) (UniProt Q12809). Put plainly: qHTS Assay for Small Molecule Inhibitors of the Human hERG Channel Activity (AID 588834).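 Note: top concentration of the series differs between compounds; % is set by controls: 0 for no effect and ±100 for the full control effect; lower thallium flux fluorescence means stronger hERG block; nearly all actives have a fitted effect of over 50% in size.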 The conditions noted are these: U2OS BacMam hERG, FluxOR thallium flux fluorescence; series mostly up to 92.2 µM. Summed up:
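hERG-BacMam U2OS, 2000 cells/well; 0.7X FluxOR loading 1 hr RT dark; cpd ~10 min 37 °C; stim buffer; FDSS fluorescence 2 min @ 1 s; AC50 Hill fit.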

A short description of experiment [18]: qHTS assay for small molecule activators of the p53 signaling pathway (AID 651743; active = well fitted activation curve with a large enough effect in the signal ratio, not every such curve was filed as active; the % refers to the signal ratio; note: % of control where 0% means no effect). Particulars: HCT-116 p53RE-bla, beta-lactamase FRET ratio, 16 h; activation: active compounds read high. Summed up: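 Cell-based beta-lactamase reporter (p53 response elements, HCT-116 background). After a 5-hour preincubation, cells received compound for 16 hours at 37 C; substrate development ran 2 hours at room temperature.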

The nature of experiment [19]: Cell Viability - LYMP2-023 (AID 975).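 Note: cellular ATP measured by luciferase luminescence as viability proxy; cells exposed to compound for 24 hours at 37 °C; plate controls were DMSO only for no effect and 92 µM tetraoctylammonium bromide control for full effect; nearly all actives have a fitted effect of over 55% in size.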 Particulars: LYMP2-023 lymphoblastoid cell viability; series mostly up to 92.2 µM. In a few lines: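 2500 cells/well, 5 hr 37 C; cpd 24 hr 37 C; CellTiter-Glo, 30 min RT; luminescence. qHTS conc-response, Hill fit -> AC50. Pos ctrl tetraoctylammonium bromide.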
The nature of experiment [20]: Cell Viability - LYMP2-026 (AID 989). Note: % is set by controls: 0 for no effect and ±100 for the full control effect; nearly all actives have a fitted effect of over 50% in size. Particulars: LYMP2-026 lymphoblastoid cell viability, qHTS; series mostly up to 92.2 µM. In a few lines: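 Luminescent ATP signal (CellTiter-Glo, 30 min room temperature) measures viable lymphoblastoid cells after 24 hr compound treatment at 37 C. Decreased ATP reflects acute toxicity; AC50 values come from Hill-equation modeling.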

Sequence of Voltage-gated inwardly rectifying potassium channel KCNH2 (Homo sapiens) (Q12809 whole entry, looked up): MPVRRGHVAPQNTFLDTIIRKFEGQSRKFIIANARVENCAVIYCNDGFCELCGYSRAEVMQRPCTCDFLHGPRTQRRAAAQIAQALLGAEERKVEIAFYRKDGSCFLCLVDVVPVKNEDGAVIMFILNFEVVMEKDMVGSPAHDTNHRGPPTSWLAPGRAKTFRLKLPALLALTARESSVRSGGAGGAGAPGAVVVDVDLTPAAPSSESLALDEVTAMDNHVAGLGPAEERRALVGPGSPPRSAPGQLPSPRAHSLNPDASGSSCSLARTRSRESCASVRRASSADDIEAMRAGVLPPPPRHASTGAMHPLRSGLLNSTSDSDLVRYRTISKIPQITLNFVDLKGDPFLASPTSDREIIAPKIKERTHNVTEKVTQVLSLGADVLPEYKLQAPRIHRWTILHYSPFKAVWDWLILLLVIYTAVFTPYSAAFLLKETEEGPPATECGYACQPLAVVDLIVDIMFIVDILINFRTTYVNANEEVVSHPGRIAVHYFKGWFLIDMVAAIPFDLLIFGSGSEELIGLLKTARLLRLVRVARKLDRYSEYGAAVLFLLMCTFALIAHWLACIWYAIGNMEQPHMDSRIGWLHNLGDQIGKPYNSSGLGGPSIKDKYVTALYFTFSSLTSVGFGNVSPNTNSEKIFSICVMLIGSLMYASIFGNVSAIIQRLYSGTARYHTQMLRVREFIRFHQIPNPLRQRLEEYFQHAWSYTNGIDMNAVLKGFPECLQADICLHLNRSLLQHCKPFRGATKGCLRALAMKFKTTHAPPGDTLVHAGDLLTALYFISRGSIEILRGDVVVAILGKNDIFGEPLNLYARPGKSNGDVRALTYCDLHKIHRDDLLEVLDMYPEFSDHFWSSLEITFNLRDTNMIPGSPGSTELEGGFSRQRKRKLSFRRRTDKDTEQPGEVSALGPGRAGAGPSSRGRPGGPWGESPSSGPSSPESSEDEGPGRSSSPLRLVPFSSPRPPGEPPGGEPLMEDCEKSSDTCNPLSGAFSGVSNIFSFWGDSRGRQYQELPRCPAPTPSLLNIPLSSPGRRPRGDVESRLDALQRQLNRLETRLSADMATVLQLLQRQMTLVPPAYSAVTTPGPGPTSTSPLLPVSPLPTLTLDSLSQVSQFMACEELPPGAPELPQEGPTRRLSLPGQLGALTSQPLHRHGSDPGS

As to `CCNCC`, in [1], the Potency is above 92 µM. The Potency entry in experiment [2], in [3], in [5], in experiment [6], in experiment [7] and in experiment [8] was “inactive” throughout. Besides, the Potency entry in experiment [10] and in [12] was “inactive” throughout. Further, the call in experiment [4] and in experiment [9] was inactive. Besides, the activation in experiment [11] is -0.962%.

For `BrCC(Br)(Br)Br`, the Potency is above 92 µM in experiment [1]; 25.1 µM (active) in experiment [13]; 20 µM (active) in [15]; 15.8 µM (active) in experiment [16]; 12.6 µM (active) in experiment [7]. For the same compound, the Potency entry in experiment [2], in experiment [3], in experiment [14], in experiment [17], in experiment [10] and in [12] was “inactive” in each case. In addition, the call in experiment [4] and in experiment [9] was inactive. For the same compound, the activation in experiment [18] is -0.838%; in experiment [11] it was 1.69%.

For `COP(=S)(OC)SCn1nnc2ccccc2c1=O`, the Potency result in experiment [2], in experiment [13], in [14], in [6], in experiment [15] and in experiment [19] was “inactive” throughout. Moreover, the Potency result in experiment [16], in [7], in experiment [8] and in experiment [17] was “inactive” in each case. For the same compound, the compound was classed as inactive in [4]. The activation is 1.84% and 3.37% in experiment [18]; 2.58% and 5.04% in experiment [11].

With `CN(C)c1ccc(N(C)C)cc1`, the Potency in experiment [1] is above 92 µM. Also, the Potency result in experiment [2], in experiment [3], in experiment [13], in [19], in experiment [17] and in [10] was “inactive” throughout. For the same compound, the compound was classed as inactive in [4] and in experiment [9]. Also, in experiment [18], the activation was 1.85%.

On to `CC[N+](=O)[O-]`, for which the Potency in [1] was above 92 µM. Further, the Potency result in [3], in [13], in experiment [14], in [5], in experiment [6] and in [15] was “inactive” in each case. The Potency result in experiment [19], in [16], in [7], in experiment [8], in experiment [20] and in experiment [17] was “inactive” in each case. Also, the result in experiment [9] was inactive. Also, the activation is -3.29% in experiment [18] and -0.343% in [11].

For the compound `Oc1cc(Cl)cc(Cl)c1`, the Potency in [1] is above 92 µM. Further, the Potency entry in experiment [2], in experiment [13], in experiment [14], in experiment [5], in experiment [6] and in [15] was “inactive” in each case. Also, the Potency result in [19], in [16], in [7], in experiment [8], in [20] and in experiment [12] was “inactive” in each case. Also, the compound was classed as inactive in experiment [4]. For the same compound, the figures for the activation in [18] and in experiment [11] were 1.86% and 1.21%, respectively.

In the case of `Nc1ccc(Cc2ccc(N)cc2)cc1`, the Potency result in experiment [3], in [13], in experiment [5], in [6], in experiment [15] and in experiment [19] was “inactive” each time. In addition, the Potency result in experiment [16], in [7], in experiment [8], in experiment [20], in [17] and in [10] was “inactive” throughout. Besides, in experiment [12], the Potency result was “inactive”. Further, the outcome in experiment [4] and in [9] was inactive. Also, the activation in experiment [18] is -1.69% and -2.54%; in experiment [11] it was 1.41% and 1.54%.

In the case of `CC(C)CON=O`, the Potency in [1] was above 92 µM. Further, the Potency entry in experiment [2], in [13], in [14], in experiment [5], in experiment [6] and in experiment [15] was “inactive” in each case. Moreover, the Potency result in [19], in experiment [16], in experiment [7], in experiment [8], in [20] and in experiment [17] was “inactive” throughout. In addition, the Potency result in experiment [10] is “inactive”. Further, in experiment [4], the compound was classed as inactive. Further, the results for the activation in experiment [18] and in [11] were -2.37% and 1.53%, respectively.

As to `O=C(O)CBr`, the Potency in experiment [1] is above 92 µM. The Potency result in [2], in experiment [3], in experiment [13], in [5], in experiment [6] and in experiment [19] was “inactive” in each case. Further, the Potency entry in experiment [7], in [20], in [17], in experiment [10] and in experiment [12] was “inactive” throughout. Further, the compound was called inactive in experiment [4]. Moreover, the activation in experiment [18] was -0.316%; in experiment [11], -0.817%.

Values taken from PubChem BioAssay (NCATS).
